# hgDAF-12 ag – H. glycines DAF-12 receptor agonists, primary screen, cell-based, luminescence, HEK293, GAL4 fusion, UAS-luciferase; AID 687014, 2013; 370,000 compounds, 1.8% hits; Nuclear hormone receptor DAF-12 (Heterodera glycines), GAL4 fusion; HEK293 GAL4-hgDAF12 UAS-luciferase reporter, agonist luminescence; normalized to butyrate control; activation, % at 6.8 µM;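 active = activation above a cutoff set at the mean of all screened compounds plus 3 SD, cut at about 10% in these data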;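 also: 0% = DMSO wells and 100% = sodium butyrate wells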
# ssDAF12 agonist – S. stercoralis DAF-12 nuclear receptor activators, primary screen, cell-based, luminescence, HEK293, GRIP1 co-expression, lit1-tk-luc; 370,000 compounds, 1% hits; HEK293 ssDAF-12/GRIP1 lit1-tk-luc reporter; % of 3 µM dafachronic acid response; activation, % at 6.8 µM; AID 652126, 2013;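 active = activation above the mean over all tested compounds plus 3 SD, cut at about 0.9% in these data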;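 also: 0% = DMSO-only wells and 100% = 3 µM delta7-dafachronic acid wells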
# SMARCA2 act – SMARCA2 (BRM) function activators, primary screen, cell-based, luminescence, high throughput; AID 652017, 2013; 370,000 compounds, 1% hits; MG213 cells, MMTV-luciferase reporter, dexamethasone, overnight; activation, % at 9.1 µM; in the data active = activation above about 7.8%;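 also: 0% = vehicle wells and 100% = reference activator wells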
# DAX1 StAR inh – DAX1 (NR0B1) inhibitors on StAR promoter, primary screen, cell-based, luminescence, SF-1 (NR5A1), full-length DAX-1; inhibition, % at 6.8 µM; HEK293T StAR-luciferase reporter, SF-1/DAX-1 repression relief; 370,000 compounds, 1.1% hits;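 active = inhibition above the mean over all tested compounds plus 3 SD, cut at about 3.6% in these data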;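 also: 0% = DAX-1 cells with DMSO and 100% = cells lacking DAX-1 with DMSO; higher inhibition means more luminescence from relief of DAX-1 repression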
# hcDAF12 agonist – H. contortus DAF-12 nuclear receptor activators, primary screen, cell-based, luminescence, HEK293, lit1-tk-luc reporter; activation, % at 6.8 µM; HEK293 hcDAF-12 lit1-tk-luc reporter; 0% DMSO, 100% Δ7-dafachronic acid; 370,000 compounds, 1.4% hits; AID 652067, 2013;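 active = activation above the mean of all tested compounds plus 3 SD, cut at about 5.5% in these data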;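 also: 100% = response to 3 µM Δ7-dafachronic acid high control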
# hgDAF12 conf – H. glycines DAF-12 receptor agonists, confirmation, cell-based, luminescence, HEK293, GAL4-LBD fusion; 3,300 compounds, 80% hits; shares compounds with hgDAF-12 ag; activation, % at 6.8 µM; AID 743050, 2013; HEK293 GAL4-hgDAF12 luciferase reporter, agonist mode; percent of butyrate response;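 active = mean activation over triplicate wells above the hit cutoff derived from the earlier primary screen, cut at about 11% in these data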;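 also: 0% = DMSO low control and 100% = 2 mM sodium butyrate high control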
# LXR ag 2 – LXR agonists, Gal4 luciferase reporter, confirmation, counter-screen for hgDAF-12 agonist project, cell-based, luminescence, HEK293, H. glycines campaign. shares compounds with hgDAF-12 ag. 24 h. activation, % at 6.8 µM. 3,300 tested, under 10 active. AID 743051, 2013;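 active = mean activation of the triplicate above a set limit carried over from the primary screen, none filed active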
# Target sequence (P55055 whole entry, looked up, the tested form may be a part): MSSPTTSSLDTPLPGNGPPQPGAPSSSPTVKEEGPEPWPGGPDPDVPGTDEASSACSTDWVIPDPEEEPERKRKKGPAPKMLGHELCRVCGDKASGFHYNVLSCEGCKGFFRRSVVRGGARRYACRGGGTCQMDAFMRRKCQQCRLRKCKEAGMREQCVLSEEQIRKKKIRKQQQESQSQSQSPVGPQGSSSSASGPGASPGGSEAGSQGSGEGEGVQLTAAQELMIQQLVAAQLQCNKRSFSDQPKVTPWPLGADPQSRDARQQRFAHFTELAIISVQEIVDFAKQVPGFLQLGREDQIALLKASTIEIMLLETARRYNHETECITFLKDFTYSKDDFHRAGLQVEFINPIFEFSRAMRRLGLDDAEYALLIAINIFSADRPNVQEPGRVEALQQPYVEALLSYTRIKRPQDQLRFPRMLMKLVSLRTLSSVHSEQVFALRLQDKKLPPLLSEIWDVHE
# * marks the source's active call; other numbers are inactive results; . = no result given. A selection: hits, their analogues and other compounds. The true share with any hit is near 4.2%.
SMILES,hgDAF-12 ag,ssDAF12 agonist,SMARCA2 act,DAX1 StAR inh,hcDAF12 agonist,hgDAF12 conf,LXR ag 2
O=C(Cc1ccc(Br)cc1)NC1CCCCC1,0,-2,1,0,1,.,.
COc1cc(CNc2ncnc3c2ncn3[C@H]2CN(Cc3cccc(C(F)(F)F)c3)C[C@@H](CO)O2)cc(OC)c1OC,-5,-1,-2,-1,-2,.,.
CCC/C=N/NC(=O)c1cccc(Br)c1,14*,-1,6,0,-1,3,0
CCOC(=O)C1CSCCS(=O)(=O)N1Cc1ccccc1C (stereo unspecified),-2,-1,-6,0,1,.,.
COc1cccc(C(=O)Nc2nc3ccccc3s2)c1,17*,2.4*,1,3,6.3*,20*,1
Cc1c(C(=O)N2CCN(C)CC2)oc2c1C(=O)CC(C)(C)C2,-2,-2,5,1,-1,.,.
COc1ccc(CNC(=O)[C@@H](Cc2ccccc2)NC(=O)[C@H]2O[C@@H](n3ccc(=O)[nH]c3=O)[C@H](O)[C@@H]2O)cc1,0,-1,2,0,-2,.,.
CCN1CCN(Cc2nc3ccc([N+](=O)[O-])cc3c(=O)n2-c2ccc(OC)cc2OC)CC1,-1,-1,2,-1,1,.,.
Fc1ccc(Nc2nc3ccccc3s2)cc1,26*,0,2,3,5,12*,0
CC(C)(C)n1cnc2cc(NC(=O)c3ccc(Cl)cc3)ccc21,14*,1.3*,3,3,5,19*,2
COC(=O)[C@]12C[C@H](CC(=O)NCc3cccc(C(F)(F)F)c3)C(=O)N(Cc3ccco3)C1=C[C@H](C(C)C)O[C@@H]2C1CC1,-4,-1,-3,0,-3,.,.
COC(=O)[C@]12C[C@H](CC(=O)NCC34CC5CC(CC(C5)C3)C4)C(=O)N(CCC3=CCCCC3)C1=C[C@H](C(C)C)O[C@@H]2C1CC1,-2,-2,-1,0,0,.,.
C=CCCC1CN(Cc2ccc(OC)cc2)S(=O)(=O)c2c(Oc3ccc(F)cc3OC)cccc2O1 (stereo unspecified),2,-1,-5,-2,-2,.,.
CC(C)(C)NC(=S)NNC(=O)c1cccc(Br)c1,21*,-1,-3,1,1,5,0
CSc1nc(C)c(C(=O)Nc2ccccc2)c(C)c1C#N,-1,-2,-3,0,-2,.,.
O=C(CSc1nnc(NC2CCCCC2)s1)Nc1ccc2c(c1)C(=O)c1ccccc1C2=O,14*,0,2,3,4,14*,0
C/C(=N\NC(=O)c1ccoc1C)c1ccccc1,14*,1,4,3.9*,5.6*,11*,1
O=C(NCCN1CCOCC1)c1cc(-c2ccccc2)on1,24*,0,-2,0,2,23*,0
CCOC(=O)CC[C@@H]1CC[C@]2(CCCN(C(=O)c3ccno3)C2)O1,4,-1,0,0,-1,.,.
CCN(CC)c1ccc(/C=N/NC(=O)c2ccco2)cc1,17*,0,5,1,5,21*,1
CNc1cccc(-c2cccc(O)c2)n1,17*,-1,0,2,0,9,0
O=C(c1cc2nc(-c3ccco3)cc(C(F)(F)F)n2n1)N1CCCCCC1,-1,-2,4,-1,-2,.,.
Cc1ccc(C(C)(C)NC(=O)C2CCC(=O)N(C3CCCCCC3)C2)cc1 (stereo unspecified),13*,0,5,3,6.0*,14*,0
O=C(Cc1ccc([N+](=O)[O-])cc1)Nc1nccs1,0,0,-2,0,-1,.,.
COC(=O)[C@]12C[C@H](CC(=O)NCc3ccc(OC)c(OC)c3)C(=O)N(CCc3ccc(OC)c(OC)c3)C1=C[C@H](C(C)C)O[C@@H]2C1CC1,2,-1,-2,-1,-4,.,.
SMILES,hgDAF-12 ag,ssDAF12 agonist,SMARCA2 act,DAX1 StAR inh,hcDAF12 agonist,hgDAF12 conf,LXR ag 2
O=C1c2ccccc2-c2nnc(-c3ccc(F)cc3)cc21,15*,1.4*,4,2,6.0*,11*,1
C(=C\c1nnc2c3ccccc3ncn12)/c1ccccc1,15*,2.5*,1,1,6.1*,18*,1
CCCCN(C)c1nc(C)nc2c1nnn2Cc1ccccc1,0,-2,-2,-2,-3,.,.
COC(=O)C[C@@H]1C=C[C@@H](NC(=O)C2CCC2)[C@@H](CO)O1,1,-2,-3,0,-1,.,.
CCCNC(=O)c1cc2c(c(-c3cccc(-c4ccc(F)cc4)c3)n1)[C@H](CCO)N(S(=O)C(C)(C)C)C2 (stereo partly specified),-6,-2,-4,1,-2,.,.
COc1ccc(N2Cc3ccccc3C2=O)cc1,21*,0,2,2,4,16*,1
O=C(/C=C(\Nc1cccc(C(F)(F)F)c1)c1ccccc1)c1ccccc1,2,-1,0,1,-1,.,.
CC1=C/C(=N\NC(=O)c2cccs2)CC(C)(C)C1,17*,0,2,1,4,1,0
COc1ccc(CN2C/C(=C/C3=CCCCC3)N(C(=O)OCc3ccccc3)C2=N)c(OC)c1,4,-1,0,0,-2,.,.
CC(C)(C)n1cnc2cc(NCc3ccc(Br)cc3)ccc21,17*,0,3,1,3,13*,1
O=C(NCCc1ccccc1)c1cccc(NC(=O)C2CC2)c1,17*,0,5,3,4,13*,0
C=CCOc1cccc(/C=C/c2nc3ccccc3c(=O)[nH]2)c1,15*,1.3*,4,3,4,16*,1
CC1CCN(C(=O)c2ncn3c2C(=O)N[C@H](C)C3)CC1,-2,-1,-2,0,-1,.,.
COc1ccc(C2=Nc3ccccc3N(C(=O)c3ccc4c(c3)OCO4)C2C(=O)Nc2c(C)cccc2C)cc1 (stereo unspecified),14*,0,-3,0,1,2,0
O=C(COC(=O)/C=C/c1cccc(Cl)c1)Nc1ccc(N2CCOCC2)cc1,0,-1,-1,-1,0,.,.
C[C@@]12C[C@@H]3C(=O)N(Cc4ccccc4)CC(=O)N3[C@@H]1N(S(=O)(=O)c1ccccc1)c1ccccc12,-1,-1,0,0,-3,.,.
Cc1ccccc1OCCNC(=O)c1ccc2ccccc2n1,15*,0,7,3,2,12*,1
COC(=O)/C=C1\OCc2cc(OC)c(OC)cc21,-2,-2,1,0,0,.,.

# Bioassay records (PubChem)
